Measured values published in PubChem BioAssay (NCATS).
Results filed as inconclusive are left out. Where a call stands in place of a potency, no number is given. Unmarked numbers belong to inactive results. Active and inactive are the calls of the source. Unless noted, calls come from the whole dose curve; as a rule, active = well fitted curve in the direction sought with a large enough effect; inconclusive = small, poorly fitted or top-dose-only effect, or another doubt; inactive = no such curve, though single readings can be large; an effect the other way counts as inactive or inconclusive.

How the values were obtained:
[1] = target: Aldehyde dehydrogenase, mitochondrial (Homo sapiens) (UniProt P05091); experiment: qHTS for Inhibitors of the Aldehyde Dehydrogenase Family (ALDH2) Confirmatory screens (AID 2061303; active = well fitted inhibition curve with a large enough effect; title and protocol of this record describe different tests; note: nearly all actives have a fitted effect of over 45% in size; note: potency is the fitted concentration of half-maximal effect)
[2] = qHTS for Inhibitors of the Aldehyde Dehydrogenase Family (ALDH1A2, ALDH1A3, ALDH2, ALDH3A1) (AID 2061307); note: nearly all actives have a fitted effect of over 50% in size; for potency: test system not described further here; potency is the fitted concentration of half-maximal effect
[3] = target: Aldehyde dehydrogenase, mitochondrial (Homo sapiens) (UniProt P05091); experiment: qHTS for Inhibitors of the Aldehyde Dehydrogenase Family (ALDH2) Primary screen (AID 2061308); note: nearly all actives have a fitted effect of over 55% in size; note: potency is the fitted concentration of half-maximal effect
[4] = target: Retinaldehyde dehydrogenase 3 (Homo sapiens) (UniProt P47895); experiment: qHTS for Inhibitors of the Aldehyde Dehydrogenase Family (ALDH1A3) Primary screen (AID 2061315)
[5] = target: Aldehyde dehydrogenase 1A1 (Homo sapiens) (UniProt P00352); experiment: qHTS for Inhibitors of the Aldehyde Dehydrogenase Family (ALDH1A1) Confirmatory screens (AID 2061316); note: nearly all actives have a fitted effect of over 65% in size; note: potency is the fitted concentration of half-maximal effect
[6] = BET inhibitor-based combinations targeting novel dependencies in MECOM-rearranged (r) AML: SET-2 cell line (AID 2202231); conditions: SET-2 AML cells viability, CellTiter-Glo luminescence, 48 h; viability: active compounds read low, series mostly up to about 46 µM; note: nearly all actives have a fitted effect of over 35% in size
Method in brief: (§1)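 Luminescent ATP readout (CellTiter-Glo) after 48 hr drug exposure gives viability. Curves span 11 concentrations and are normalized to DMSO and empty wells. Activity is reported as area under the curve and its Z-transform within each cell line.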

[7] = BET inhibitor-based combinations targeting novel dependencies in MECOM-rearranged (r) AML: OCI-AML3 cell line (AID 2202232); conditions: Potency: OCI-AML3 viability; note: series mostly up to about 46 µM; nearly all actives have a fitted effect of over 35% in size
Method in brief: as §1

[8] = BET inhibitor-based combinations targeting novel dependencies in MECOM-rearranged (r) AML: MV-4-11 cell line (AID 2202233); note: potency is the fitted concentration of half-maximal effect; nearly all actives have a fitted effect of over 45% in size
Method in brief: (§2)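 Luminescent ATP readout (CellTiter-Glo, 15 min at room temperature) after 48 hr drug exposure gave viability. Dose-response curves, normalized to DMSO and empty-well controls, were summarized as area under the curve and its mean-centred Z-score.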

[9] = BET inhibitor-based combinations targeting novel dependencies in MECOM-rearranged (r) AML: HNT-34 cell line (AID 2202234); note: nearly all actives have a fitted effect of over 35% in size
Method in brief: as §2

[10] = BET inhibitor-based combinations targeting novel dependencies in MECOM-rearranged (r) AML: UCSD-AML1 cell line (AID 2202235); note: series mostly up to about 46 µM; nearly all actives have a fitted effect of over 40% in size
Method in brief: as §2

[11] = BET inhibitor-based combinations targeting novel dependencies in MECOM-rearranged (r) AML: AML-191 cell line (AID 2202236; note: nearly all actives have a fitted effect of over 35% in size)
Method in brief: as §1

[12] = BET inhibitor-based combinations targeting novel dependencies in MECOM-rearranged (r) AML: AML-194 cell line (AID 2202237; note: nearly all actives have a fitted effect of over 40% in size)
Method in brief: as §1

[13] = target: Retinaldehyde dehydrogenase 3 (Homo sapiens) (UniProt P47895); experiment: qHTS for Inhibitors of the Aldehyde Dehydrogenase Family (ALDH1A3) Confirmatory screens (AID 2061311); note: nearly all actives have a fitted effect of over 60% in size; note: potency is the fitted concentration of half-maximal effect
[14] = target: Retinal dehydrogenase 2 (Homo sapiens) (UniProt O94788); experiment: qHTS for Inhibitors of the Aldehyde Dehydrogenase Family (ALDH1A2) Confirmation screens (AID 2061314); note: potency is the fitted concentration of half-maximal effect; nearly all actives have a fitted effect of over 65% in size

## Cn1nnnc1Sc1ncnc2scc(-c3cccc(Br)c3)c12
[1]
  Potency: inactive
[2]
  Potency: inactive
[3]
  Potency: inactive
[4]
  Potency: inactive
[5]
  Potency: inactive

## COc1ccc(-n2cnc3cc(C(=O)N4CCCCC4)ccc32)cc1
[1]
  Potency: inactive
[2]
  Potency: inactive
[3]
  Potency: inactive
[4]
  Potency: inactive
[5]
  Potency: inactive
[6]
  viability: 112%
[7]
  Potency: inactive
[8]
  Potency: 18.6 µM (active)
[9]
  Potency: inactive
[10]
  Potency: inactive
[11]
  Potency: inactive
[12]
  Potency: inactive

## CC(=O)N1CCN(c2ccc(NCc3ccc(-c4cccc(Cl)c4)o3)cc2)CC1
[1]
  Potency: 1.13 µM (active)
[2]
  Potency: 1.59 µM (active)
[3]
  Potency: 2.24 µM (active)
[5]
  Potency: 6.34 µM (active)

## Cc1cc(N[S+](=O)([O-])c2ccc(NC(=O)Cc3ccc4nccnc4c3)cc2)no1
[1]
  Potency: inactive
[2]
  Potency: inactive
[3]
  Potency: inactive
[4]
  Potency: inactive

## CC(C)(C)OC(=O)N1CCN(c2ccc(NCc3coc(-c4ccc(C#N)cc4)c3)cc2)CC1
[1]
  Potency: 0.798 µM (active)
[2]
  Potency: inactive
[3]
  Potency: 2 µM (active)
[4]
  Potency: inactive
[5]
  Potency: 3.57 µM (active)

## O=S(=O)(Nc1cc(O)cc2cccnc12)c1ccc(Br)s1
[1]
  Potency: inactive
[2]
  Potency: inactive
[13]
  Potency: inactive
[14]
  Potency: 0.634 µM (active)

## O=S(=O)(NCCCCCCNS(=O)(=O)c1c(F)cccc1F)c1ccc2c(c1)OCCO2
[1]
  Potency: inactive
[2]
  Potency: 5.01 µM (active)
[3]
  Potency: inactive
[4]
  Potency: inactive
[5]
  Potency: 8.96 µM (active)

## N#Cc1nc(Nc2ccccc2)nc(NC2CCCC2)n1
[1]
  Potency: 1.78 µM (active)
[2]
  Potency: 0.631 µM (active)
[3]
  Potency: inactive
[4]
  Potency: inactive

## O=c1cc(-c2ccccn2)oc2c(Nc3ccccc3)nccc12
[1]
  Potency: inactive
[2]
  Potency: inactive
[13]
  Potency: 20 µM (active)

## CC(=O)Nc1sc2c(c1-c1cccc(F)c1)CCNC2
[1]
  Potency: inactive
[2]
  Potency: inactive
[13]
  Potency: inactive
[14]
  Potency: 20.1 µM (active)
[4]
  Potency: inactive
[5]
  Potency: inactive

## Oc1ccc(CNc2ccccc2F)c2cccnc12
[1]
  Potency: 2.83 µM (active)
[2]
  Potency: inactive
[13]
  Potency: inactive
[14]
  Potency: 5.65 µM (active)
[5]
  Potency: 2.25 µM (active)

## COc1ccc(C2Nc3ccccc3C(=O)N2Cc2ccco2)cc1COc1cccc(NC(C)=O)c1 (centres undefined)
[1]
  Potency: 11.3 µM (active)
[2]
  Potency: 12.7 µM (active)
[13]
  Potency: 11.3 µM (active)
[14]
  Potency: 11.3 µM (active)
[4]
  Potency: inactive
[5]
  Potency: 4 µM (active)

## O=c1c(Nc2ccc(Cl)c(Cl)c2)c(Nc2nnc(-c3ccncc3)s2)c1=O
[1]
  Potency: 2 µM (active)
[2]
  Potency: 11.3 µM (active)
[13]
  Potency: 11.2 µM (active)
[14]
  Potency: 3.98 µM (active)
[4]
  Potency: inactive
[5]
  Potency: 8.96 µM (active)
